Measured values from PubChem BioAssay AID485346 (Sanford-Burnham Center for Chemical Genomics, 2010).
Screen size: about 330,000 compounds; about 10,000 (3%) were called active. Only a selection was taken, and actives are over-represented in it overall. Unmarked numbers belong to inactive results.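 How the source made its calls: active means inhibition of at least 50% at 8 µM in the primary screen; inactive means the rest.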

Target: Protein Mdm4 (Homo sapiens) + E3 ubiquitin-protein ligase Mdm2 (Homo sapiens) (UniProt O15151+Q00987)
Sequence (O15151 whole entry, looked up): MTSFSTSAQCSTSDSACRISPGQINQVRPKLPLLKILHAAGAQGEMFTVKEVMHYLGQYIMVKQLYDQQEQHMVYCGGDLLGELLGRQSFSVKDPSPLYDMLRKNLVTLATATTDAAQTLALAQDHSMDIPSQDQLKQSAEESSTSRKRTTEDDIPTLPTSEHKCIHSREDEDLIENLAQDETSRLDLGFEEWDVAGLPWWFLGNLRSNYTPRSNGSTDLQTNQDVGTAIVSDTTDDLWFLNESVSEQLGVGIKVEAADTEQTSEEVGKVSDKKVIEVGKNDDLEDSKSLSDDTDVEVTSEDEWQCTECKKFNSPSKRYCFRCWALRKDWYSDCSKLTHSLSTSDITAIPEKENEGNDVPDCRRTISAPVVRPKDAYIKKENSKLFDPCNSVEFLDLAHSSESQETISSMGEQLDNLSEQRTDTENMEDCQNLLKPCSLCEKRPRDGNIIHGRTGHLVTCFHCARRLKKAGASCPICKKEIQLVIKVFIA
Sequence (Q00987 whole entry, looked up): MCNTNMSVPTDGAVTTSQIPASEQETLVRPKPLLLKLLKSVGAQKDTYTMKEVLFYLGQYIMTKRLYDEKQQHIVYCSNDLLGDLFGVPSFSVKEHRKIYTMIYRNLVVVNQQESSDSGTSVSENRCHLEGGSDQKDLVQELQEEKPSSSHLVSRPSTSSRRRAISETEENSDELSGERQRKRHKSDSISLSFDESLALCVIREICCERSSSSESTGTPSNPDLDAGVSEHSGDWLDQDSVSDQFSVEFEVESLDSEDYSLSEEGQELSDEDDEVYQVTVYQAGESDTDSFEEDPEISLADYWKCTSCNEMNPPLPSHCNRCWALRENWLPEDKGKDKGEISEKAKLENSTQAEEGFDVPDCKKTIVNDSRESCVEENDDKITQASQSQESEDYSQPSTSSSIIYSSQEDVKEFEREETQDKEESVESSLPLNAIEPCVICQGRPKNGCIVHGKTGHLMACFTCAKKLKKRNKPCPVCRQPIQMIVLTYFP
Test: disruptors of Mdm2/MdmX RING complex – cell-based, luminescence, split luciferase, SaOS-2, uHTS, primary screen (AID 485346)
Conditions: SaOS-2 split-luciferase Mdm2/MdmX complementation, at 8 µM, active compounds read high

Compound	inhibition
Cc1ccc(NC(=O)Cn2nnc(C(=O)NCc3ccco3)c2N)c(C)c1	11.7%
CC(=O)c1cc(CN2CCC(C(=O)Nc3cccc(-c4cscn4)c3)CC2)cs1	19.1%
CCn1nc(C(=O)NNC(=O)C2CSC3(C)CCC(=O)N23)c2ccccc2c1=O (centres undefined)	25.6%
Cn1cc([N+](=O)[O-])c(C(=O)Nc2cnn(Cc3ccc(F)cc3)c2)n1	61.3% (active)
COc1ccc(C(CCN(Cc2ccc(OC)c(OC)c2)C(=O)CCl)c2ccccc2)cc1 (centres undefined)	100% (active)
Cc1ccc(C(=O)NNc2ncnc3ccccc23)cc1	-48.9%
Cc1ccc(S(=O)(=O)Nc2ccc(F)c(S(=O)(=O)N3CCOCC3)c2)cc1	29.4%
C/C(=N\NC(=S)NCc1ccccc1)c1ccc(Cl)cc1	12.3%
c1ccc(C2CCC(N3CCC(N4CCCCC4)CC3)CC2)cc1 (centres undefined)	91.3% (active)
Cc1c(Cl)cccc1NC(=S)NCC(O)c1ccccc1 (centres undefined)	-14.3%
O=C(CSc1nc(Nc2ccccc2)nc(N2CCOCC2)n1)Nc1cc(Cl)ccc1O	81.9% (active)
CS(=O)(=O)N(CC(O)Cn1c2ccccc2c2ccccc21)c1cccc2ccccc12 (centres undefined)	64.1% (active)
Cc1cccc(OC(C)C(=O)N2CCc3ccccc3C2)c1 (centres undefined)	-5.47%
Cc1[nH]c(C)c(S(=O)(=O)N2CCN(c3cccc(C(F)(F)F)c3)CC2)c1C(=O)N1CCCC1	14.7%
COc1cc(OC)c(S(=O)(=O)Nc2ccccc2C(=O)O)cc1S(=O)(=O)Nc1ccccc1C(=O)O	13.2%
COc1ccccc1N1CCN(C(=O)c2cc(=O)c3cc(C)cc(C)c3o2)CC1	63.5% (active)
Cc1cc(NC(=O)CCC(=O)N(c2cccc(F)c2)C(C(=O)NC2CCCC2)c2ccncc2)no1 (centres undefined)	-20%
COc1ccccc1CNS(=O)(=O)c1cc(C(=O)NCc2ccccn2)c(Cl)cc1Cl	-21.7%
C/C(=N\NC(=O)c1ccc(NS(=O)(=O)c2cccs2)cc1)c1ccc2ccccc2c1	-6.93%
COc1cccc(CNc2nc(C(F)(F)F)nc3ccccc23)c1	31.6%
COc1ccc(CNC(=O)COC(=O)CCS(=O)(=O)c2ccc(C)cc2)cc1OC	21.8%
COC(=O)c1ccc(COc2ccc(/C=N/NC(=O)C(=O)Nc3ccc(OC)cc3)cc2OC)o1	36.6%
O=C(COC(=O)/C(=C/c1cccs1)c1cccs1)NCc1ccccc1Cl	-28%
N#CC1=C(N)OC2=C(C(=O)CCC2)C1C1CC=CCC1 (centres undefined)	-10%

Compound	inhibition
COc1ccccc1-n1nnnc1S(=O)(=O)Cc1ccc(Cl)cc1	99.3% (active)
Cc1cc(C)n(-c2ccc(C(=O)O)cc2[N+](=O)[O-])n1	-9.75%
COc1ccc(C(=O)NN(C)c2nc(-c3ccccc3)cc(C)c2S(C)(=O)=O)cc1	2.68%
C/C(=N\Nc1ccc([N+](=O)[O-])cc1)c1ccc(-n2nncc2C(C)(C)C)cc1	22.2%
O=C(CN1CCN(C2CCS(=O)(=O)C2)CC1)N1N=C(c2ccc(Cl)cc2)CC1c1ccco1 (centres undefined)	26.2%
O=C1[C@H]2[C@@H](c3ccc(F)cc3)N3C(=O)N(c4ccc(C(F)(F)F)cc4)C(=O)[C@@]3(Cc3ccccc3)[C@H]2C(=O)N1C1CCCCC1	95.3% (active)
COc1ccc(CC(=O)NCC(=O)N/N=C/c2cc(Br)ccc2OC)cc1	41.6%
CC(=O)c1ccc(NC(=S)N(Cc2ccccc2)C(C)C2CC2)cc1 (centres undefined)	29.9%
C=C(C)C(=O)O[C@H]1C/C(C)=C\C(=O)/C=C(\C)[C@H](O)[C@@H]2OC(=O)C(=C)[C@@H]21	95.4% (active)
C[C@@H]1CC[C@]2(O[C@@H](CCO)C[C@H](O)[C@H]2O)O1	16.3%
CN(NC(=O)c1ccccc1F)c1nc(C(F)(F)F)nc2ccccc12	60.3% (active)
Cc1cc(C(=O)CCl)c(C)n1CC1COc2ccccc2O1 (centres undefined)	78.9% (active)
C/C(CC(=O)Nc1ccc(N(C)C)cc1)=N\NC(=O)c1ccccc1F	11.6%
COc1ccc(Cl)cc1NC(=O)CN(C)Cc1ccc(OC)c(OC)c1	29.4%
Cn1nnnc1-c1cc(Cl)cc(Cl)c1	16.3%
CC(=O)Nc1c2c(nn1-c1cccc(C)c1)CSC2	18%
COc1ccc(Cl)cc1NC(=O)CN(C)C(=O)c1ccc2n[nH]nc2c1	10.7%
NS(=O)(=O)c1ccc(CCNC(=O)CN2C(=O)c3ccccc3S2(=O)=O)cc1	27.9%
COc1cc(OC)c(C(=O)NNC(=O)c2ccccc2-n2cccc2)cc1OC	12.8%
Cc1ccc(S(=O)(=O)NCC(=O)Nc2ccc3c(c2)OCCO3)cc1	10%
COc1ccccc1C1C2=C(COC2=O)Nc2cc3c(cc21)OCO3 (centres undefined)	64.9% (active)
CC(C)CC(NC(=O)C1CCCN1C(=O)[C@@H](C)NC(=O)OCc1ccccc1)C(=O)NCC(N)=O (some centres undefined)	-21.6%
Cc1nc(-c2ccc(Cl)cc2)sc1C1(C)CC(c2ccc(Br)cc2)=NO1 (centres undefined)	4.57%
COc1ccc(CS(=O)/C(Cl)=C(/Cl)C(=O)Nc2ccc(OC)nc2)cc1 (centres undefined)	97.2% (active)

Compound	inhibition
CCCOc1ccccc1C1CC(=O)Nc2cc3c(cc21)OCO3 (centres undefined)	56% (active)
COc1ccc(C(=O)CCC(=O)Nc2cccnc2)c(OC)c1	9.02%
O=C(CC1CCCCC1)NCc1ccc(F)cc1	-13.5%
COc1ccccc1-c1c(C#N)c(N)nc2c1CCC2	-4.18%
O=C(Nc1cc(S(=O)(=O)Nc2ccc(Cl)cc2)ccc1O)c1ccc(F)cc1F	6.95%
CN(C)c1ccc(-c2nnc(-c3cccnc3)o2)cc1	-90.9%
NC(=O)c1nsc(C(=O)N(CCCN2CCOCC2)C(C(=O)NC2CCCCC2)c2ccc(Cl)cc2)c1N (centres undefined)	-0.899%
COc1ccc(OC)c(S(=O)(=O)NCCC(C)C)c1	22.1%
C=C(C)C(=O)Nc1cccc(C(C)=O)c1	20.2%
Cc1cccc(NC(=O)CSC(N)=O)c1C	2.96%
O=C(N/N=C/c1sc(N2CCCCC2)nc1-c1cccs1)c1cccnc1	57.4% (active)
O=C(Nc1nonc1-c1ccc(Cl)cc1)c1ccco1	3.32%
CC(C)[C@@H]1COC(c2cccc(C3=N[C@H](C(C)C)CO3)c2)=N1	-13.9%
COc1ccc(OC)c(C2C3=C(N=c4s/c(=C\c5cccc(O)c5)c(=O)n42)c2ccccc2CC3)c1 (centres undefined)	79.2% (active)
O=C(NC1(C(F)(F)F)NC(=O)N(C2CCCCC2)C1=O)c1ccco1 (centres undefined)	1.56%
COc1ccc(S(=O)(=O)N2CCOCC2)cc1NC(=O)CSc1cc(C)ccc1C	9.92%
CCCCN1C(=O)/C(=C2/C=CC=CN2C)SC1=S	-6.03%
Cc1cc(C)cc(NC(=S)NCc2ccc(F)cc2)c1	-4.57%
O=C(c1ccc2c(c1)OCO2)N1CCOCC1	3.71%
Cc1cc(C)nc(NC(=O)c2cccc([N+](=O)[O-])c2)c1	1.76%
COc1cc2c(cc1OC)C(C)N(S(=O)(=O)c1cnc(Cl)c(Cl)c1)CC2 (centres undefined)	80.7% (active)
Cc1cc(C(=O)N/N=C\C(Br)=C\c2ccccc2)c(C)o1	-18.5%
C/C(=N/OC(=O)c1ccc(Br)cc1)c1ccc(C)cc1	5.85%
COc1ccc(-c2c(NC(=O)c3ccco3)oc3ccc(Cl)cc3c2=O)cc1	-18.1%

Compound	inhibition
O=C(CCl)NNc1nc(-c2ccccc2)c2cc(Cl)ccc2n1	19.7%
Cc1ccccc1C(OCCN(C)C)C1CCCCC1 (centres undefined)	25.8%
C/C=C/C=C/C(=O)OCC(=O)Nc1ccc(Cl)cc1	23.8%
COc1ccc(/C=N/NC(=O)c2cc(-c3cccc(C)c3)nc3ccccc23)cc1O	34.6%
CCOC(=O)C1(CCOc2ccccc2)CCN(Cc2cc(OC)c(O)cc2Cl)CC1	28.9%
CCOc1ccc(Nc2nc(Cl)nc(N3CCN(c4ccc(OC)cc4)CC3)n2)cc1	7.3%
O=C(NCCCn1ccnc1)C(=O)NCC1OCCN1S(=O)(=O)c1cc(F)ccc1F (centres undefined)	-11.2%
OCC1(CCOc2ccccc2)CCN(Cc2cn[nH]c2-c2ccccc2)CC1	12.6%
CCc1cc2c(=O)n(-c3ccccc3)c(SCC(=O)O)nc2s1	0.424%
COc1ccccc1NC(=O)C1CCN(C(=O)c2ccc(C(C)(C)C)cc2)CC1	28.8%
O=C(COC(=O)Cn1[nH]c(=O)c2ccccc2c1=O)Nc1c(Cl)cccc1C(F)(F)F	-4.75%
Brc1ccc2ncnc(NCc3cccnc3)c2c1	73.1% (active)
CC[C@]12c3[nH]c4ccc(Cl)cc4c3CCN1C(=O)[C@@H](CC(=O)NCCCOC)C[C@@H]2C(=O)N1CCN(C(=O)c2ccco2)CC1	2.9%
Cc1ccsc1/C=N/Nc1ccc(Cl)nn1	-10.7%
O=[N+]([O-])c1ccccc1/C=C/CN1CCCC(CO)C1 (centres undefined)	3.12%
Cc1ccc(C(=O)N/C(=C/c2ccc(-c3cccc([N+](=O)[O-])c3)o2)C(=O)NCCCN(C)C)cc1	78.3% (active)
COc1ccccc1NC(=O)/C=C/C(N)=O	6.78%
CCCN1CCN(C(=O)CCCNC(=O)c2ccc(Cl)cc2)CC1	-0.622%
O=S1(=O)CCO[C@H]2Cc3ccccc3[C@H]2N1Cc1ccccc1	-0.566%
Cc1ccc(-c2nn(C(C)(C)C)c3ncnc(N)c23)cc1	79% (active)
O=c1c2ccccc2nc(N/N=C/c2ccccc2)n1O	-0.971%
O=c1c(/C=N/O)coc2ccc(Cl)cc12	9.78%
